Reference: the supplement of paper PMC6522484
± gives the standard deviation of the averaged measurements.

What follows are compounds tested on SW480 (assay: TCF/Wnt firefly luciferase reporter signal relative to plate median (fraction of plate median); higher = higher Wnt reporter signal). Details: 5 µM; treatment time 24 h; reporter: 7TFP.
Procedure, shortened: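 On parallel plates, a Tecan F500 reader recorded either firefly luciferase or CellTiterGlo luminescence. The plates held colorectal cancer cells stably transduced with lentiviral TCF/Wnt firefly luciferase reporters (7TFP or TCF4/Wnt), seeded in 384-well format and treated 24 h later with library compounds at a final 5 µM for 24 h. Per-well signals were normalised to the plate median (webcellHTS2, additive, no log transformation), and two independent replicates were averaged.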
For CN(C)CCc1c[nH]c2ccc(Cn3cncn3)cc12, the “TCF/Wnt firefly luciferase reporter signal” value was 1.07 ± 0.099.
With O=c1c(O)c(-c2ccc(O)c(O)c2)oc2c(O[C@@H]3O[C@H](CO)[C@@H](O)[C@H](O)[C@H]3O)c(O)cc(O)c12 the “TCF/Wnt firefly luciferase reporter signal” value was 0.997 ± 0.061.
With CCCNC(C)C(=O)Nc1ccccc1C (stereo not drawn) the “TCF/Wnt firefly luciferase reporter signal” value was 0.96 ± 0.03.
In the case of CC(=O)O[C@@H]1C[C@H]2C(C)(C)[C@@H](O)CC[C@]2(C)[C@H]2CC[C@@]3(C)[C@H](c4ccoc4)OC(=O)[C@H]4O[C@]43[C@@]21C [beta-DIHYDROGEDUNOL], the “TCF/Wnt firefly luciferase reporter signal” value is reported as 1.12 ± 0.085.
For COc1ccc2c(c1)c(CC(=O)O)c(C)n2C(=O)c1ccc(Cl)cc1, the “TCF/Wnt firefly luciferase reporter signal” value was 1.1 ± 0.014.
In the case of COc1ccc(-c2coc3c(OC)c(OC)cc(O)c3c2=O)cc1, the “TCF/Wnt firefly luciferase reporter signal” value is reported as 0.98 ± 0.042.
C=C1C[C@]23C[C@@]1(O)CC[C@H]2[C@@]12C=C[C@H](O)[C@@](C)(C(=O)O1)[C@H]2[C@@H]3C(=O)O was tested, and the “TCF/Wnt firefly luciferase reporter signal” value was 0.869 ± 0.14.
In the case of C[C@H]1[C@H](C)CC[C@]2(CO)CC[C@]3(C)C(=CC[C@@H]4[C@@]5(C)CC[C@H](O)C(C)(C)[C@@H]5CC[C@]43C)[C@H]12, the “TCF/Wnt firefly luciferase reporter signal” value is reported as 0.915 ± 0.048.
For CC(=O)Oc1cccc(O)c1, the “TCF/Wnt firefly luciferase reporter signal” value was 1.05 ± 0.028.
For CCN(CC)C(C)CN1c2ccccc2Sc2ccccc21 (stereo not drawn), the “TCF/Wnt firefly luciferase reporter signal” value was 1.05 ± 0.078.
In the case of CCCCCC1C(=O)CCC1CC(=O)O (stereo not drawn), the “TCF/Wnt firefly luciferase reporter signal” value is reported as 1.04 ± 0.058.
In the case of OC[C@H]1O[C@@H](Oc2ccc(O)cc2)[C@H](O)[C@@H](O)[C@@H]1O, the “TCF/Wnt firefly luciferase reporter signal” value is reported as 0.975 ± 0.033.
In the case of O=C(O)c1nc2cc(Cl)c(Cl)cc2nc1O, the “TCF/Wnt firefly luciferase reporter signal” value is reported as 0.951 ± 0.098.
C[C@@H]1O[C@H]2O[C@@H]3[C@@H](C)OC(c4ccc5c(c4O)C(=O)c4ccc(C[C@@](C)(O)CC(=O)O)c(O)c4C5=O)C[C@H]3O[C@H]2CC1=O (stereo partly drawn) [Fridamycin D] was tested, and the “TCF/Wnt firefly luciferase reporter signal” value was 1.08 ± 0.021.
For CN1C(C)(C)CCCC1(C)C, the “TCF/Wnt firefly luciferase reporter signal” value was 1 ± 0.025.
N[C@@H](Cc1cc(I)c(Oc2cc(I)c(O)c(I)c2)c(I)c1)C(=O)O was tested, and the “TCF/Wnt firefly luciferase reporter signal” value was 1.17 ± 0.05.
In the case of COc1cc2c(cc1OC)-c1cc3ccc(OC)c(OC)c3c[n+]1CC2, the “TCF/Wnt firefly luciferase reporter signal” value is reported as 1.01 ± 0.073.
For CN1CCC[C@@H]1Cc1c[nH]c2ccc(CCS(=O)(=O)c3ccccc3)cc12, the “TCF/Wnt firefly luciferase reporter signal” value was 1.04 ± 0.063.
CCC(=O)NCC[C@@H]1CCc2ccc3c(c21)CCO3 was tested, and the “TCF/Wnt firefly luciferase reporter signal” value was 0.91 ± 0.023.
For O=C(Nc1ccc([N+](=O)[O-])cc1Cl)c1cc(Cl)ccc1O, the “TCF/Wnt firefly luciferase reporter signal” value was 0.964 ± 0.22.
With C=CC1=C(C(=O)O)N2C(=O)[C@@H](NC(=O)/C(=N\O)c3csc(N)n3)[C@H]2SC1 the “TCF/Wnt firefly luciferase reporter signal” value was 0.969 ± 0.072.
In the case of CC(N)C12CC3CC(CC(C3)C1)C2 (stereo not drawn), the “TCF/Wnt firefly luciferase reporter signal” value is reported as 0.9945 ± 0.0078.
For CCCCCC/C=C\CCCCCCCc1cccc(O)c1C(=O)O, the “TCF/Wnt firefly luciferase reporter signal” value was 0.996 ± 0.021.
For C[N+](C)(C)CC(=O)O, the “TCF/Wnt firefly luciferase reporter signal” value was 0.9215 ± 0.0064.
In the case of Cc1nc2ccccc2c(=O)[nH]1 [2-Methyl-3H-quinazoline-4-on], the “TCF/Wnt firefly luciferase reporter signal” value is reported as 1.1 ± 0.021.
For CNC[C@H](O)c1ccc(O)c(O)c1, the “TCF/Wnt firefly luciferase reporter signal” value was 1.12 ± 0.042.
With CC(C)Oc1ccc2c(=O)c(-c3ccccc3)coc2c1 the “TCF/Wnt firefly luciferase reporter signal” value was 0.949 ± 0.34.
With Oc1ccc2c(c1)O[C@H](c1ccc(O)c(O)c1)[C@@H](O)C2 the “TCF/Wnt firefly luciferase reporter signal” value was 0.9675 ± 0.005.
CC1(C)C[C@@H]2/C(CO)=C\C=C/[C@@](C)(O)CC[C@]21O was tested, and the “TCF/Wnt firefly luciferase reporter signal” value was 0.818 ± 0.093.
For COc1cc(NS(=O)(=O)c2ccc(N)cc2)nc(OC)n1, the “TCF/Wnt firefly luciferase reporter signal” value was 0.8105 ± 0.0064.
C=C1C(=O)[C@]23[C@H](CC[C@@H]1[C@@H]2O)[C@]12CO[C@@]3(O)[C@H](O)[C@H]1C(C)(C)CC[C@@H]2O was tested, and the “TCF/Wnt firefly luciferase reporter signal” value was 0.731 ± 0.035.
Oc1ccc2c(c1)OC[C@]1(O)Cc3cc(O)c(O)cc3[C@H]21 was tested, and the “TCF/Wnt firefly luciferase reporter signal” value was 0.909 ± 0.024.
For Cc1cc(O)c(C)c(O)c1C(=O)O, the “TCF/Wnt firefly luciferase reporter signal” value was 0.949 ± 0.23.
For C[C@@H]1CC[C@]2(C(=O)O[C@@H]3O[C@H](CO)[C@@H](O)[C@H](O)[C@H]3O)CC[C@]3(C)C(=CC[C@@H]4[C@@]5(C)C[C@@H](O)[C@H](O)[C@@](C)(CO)[C@@H]5CC[C@]43C)[C@@H]2[C@]1(C)O [Nigaichigoside F1], the “TCF/Wnt firefly luciferase reporter signal” value was 1.06 ± 0.24.
CC(=O)N1CCN(c2ccc(OCC3COC(Cn4ccnc4)(c4ccc(Cl)cc4Cl)O3)cc2)CC1 (stereo not drawn) was tested, and the “TCF/Wnt firefly luciferase reporter signal” value was 1.01 ± 0.061.
For N/C(=N\C(=O)c1nc(Cl)c(N)nc1N)NCc1ccccc1, the “TCF/Wnt firefly luciferase reporter signal” value was 1.04 ± 0.066.
For CC(C)(Sc1cc(C(C)(C)C)c(O)c(C(C)(C)C)c1)Sc1cc(C(C)(C)C)c(O)c(C(C)(C)C)c1, the “TCF/Wnt firefly luciferase reporter signal” value was 1.035 ± 0.0071.
For NC(CO)C(=O)NNCc1ccc(O)c(O)c1O (stereo not drawn), the “TCF/Wnt firefly luciferase reporter signal” value was 1.08 ± 0.021.
